The supplement of paper PMC11732987, “Enantioselective OTUD7B fragment discovery through chemoproteomics screening and high-throughput optimisation” (Communications Chemistry, 2025)

Tests used:
Assay in all cases: log2 ratio of Biotin-Ahx-Ub-VS probe labelling (compound/DMSO); higher = less target engagement, active = hit call of the paper (q ≤ 0.05, log2 ratio ≤ -1)
Details in all cases: treatment time: 3 h
[1] = compound: CCC1N(CCc2sccc12)C(=O)CCl
In short: (§1)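 DUBs in HEK293T lysate were labelled with Biotin-Ahx-Ub-VS (0.5 µM final, 1 h) after a 3 h treatment with compound at 50 or 200 µM or with DMSO, done in triplicate on 495 µg of lysate per sample. NeutrAvidin-enriched proteins were digested with LysC and trypsin and run by diaPASEF LC-MS/MS. Median-normalised label-free quantities gave average base-two log ratios of compound to DMSO by unpaired t-test, restricted to proteins with at least 2 unique peptides.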

[2] = compound: CN1c2ccccc2C(CS1(=O)=O)NC(=O)CCl
In short: as §1

[3] = compound: Cl.ClCC(=O)N1CCc2ncncc2C1
In short: as §1

[4] = compound: Cl.Cn1ncc2C(CCCc12)NC(=O)CCl
In short: as §1

[5] = compound: ClCC(=O)NC1CCOc2ccccc12
In short: as §1

[6] = compound: ClCC(=O)NC1CCCc2ccccc12
In short: (§2)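 Average ratios of compound to vehicle were obtained by unpaired t-test. Beforehand, 495 µg samples of HEK293T lysate in buffer with protease inhibitors were treated in triplicate with compound over a concentration series or vehicle for 3 h, then with 0.5 µM final Biotin-Ahx-Ub-VS for 1 h. Labelled deubiquitinases were NeutrAvidin-enriched, digested and quantified label-free by diaPASEF LC-MS/MS in Spectronaut, normalised to the global median. Values are log2 and cover proteins with at least two unique peptides.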

[7] = compound: ClCC(=O)N[C@@H]1CCCc2ccccc12
In short: as §2

[8] = compound: ClCC(=O)N[C@H]1CCCc2ccccc12
In short: as §2

[9] = compound: CCC1N(CCc2cc(OC)c(Cl)cc12)C(=O)CCl
In short: as §1

[10] = compound: CCCC1N(CCc2cc(OC)c(OC)cc12)C(=O)CCl
In short: as §1

Measured: log2 ratio of Biotin-Ahx-Ub-VS probe labelling

USP25 (UniProt Q9UHP3)
Sequence of UniProt Q9UHP3 (Q9UHP3 whole entry): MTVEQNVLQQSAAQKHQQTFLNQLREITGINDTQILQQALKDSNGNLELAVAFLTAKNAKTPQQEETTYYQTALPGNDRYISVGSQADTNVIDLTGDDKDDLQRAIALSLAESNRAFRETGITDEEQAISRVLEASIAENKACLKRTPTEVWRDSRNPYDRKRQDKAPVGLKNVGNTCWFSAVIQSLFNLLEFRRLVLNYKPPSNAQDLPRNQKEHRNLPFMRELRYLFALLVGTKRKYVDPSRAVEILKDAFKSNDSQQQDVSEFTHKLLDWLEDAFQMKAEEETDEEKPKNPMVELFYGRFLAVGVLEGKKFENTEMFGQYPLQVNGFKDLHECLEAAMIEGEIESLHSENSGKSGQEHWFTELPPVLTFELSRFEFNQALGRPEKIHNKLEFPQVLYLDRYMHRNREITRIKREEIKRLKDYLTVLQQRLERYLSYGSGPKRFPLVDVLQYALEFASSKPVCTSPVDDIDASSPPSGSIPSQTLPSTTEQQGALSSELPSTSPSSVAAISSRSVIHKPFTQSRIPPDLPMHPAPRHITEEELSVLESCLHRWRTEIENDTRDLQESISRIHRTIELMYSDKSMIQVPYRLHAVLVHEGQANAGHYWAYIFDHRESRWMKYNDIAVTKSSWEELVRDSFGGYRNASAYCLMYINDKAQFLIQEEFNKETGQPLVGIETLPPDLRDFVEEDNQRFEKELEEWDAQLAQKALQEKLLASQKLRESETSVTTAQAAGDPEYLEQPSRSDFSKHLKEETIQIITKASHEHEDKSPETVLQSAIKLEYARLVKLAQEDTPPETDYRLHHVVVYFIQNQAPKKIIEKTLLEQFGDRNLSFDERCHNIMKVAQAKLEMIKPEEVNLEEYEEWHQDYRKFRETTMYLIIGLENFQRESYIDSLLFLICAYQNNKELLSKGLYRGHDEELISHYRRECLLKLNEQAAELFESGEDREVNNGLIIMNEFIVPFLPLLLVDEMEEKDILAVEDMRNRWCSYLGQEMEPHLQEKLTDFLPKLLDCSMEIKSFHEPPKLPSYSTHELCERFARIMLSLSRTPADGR
inactive: [1]; compound concentration: 50uM 0.366 | [2]; compound concentration: 50uM -0.365 | [2]; compound concentration: 200uM -0.0888 | [3]; compound concentration: 50uM -0.861 | [4]; compound concentration: 50uM 0.177 | [4]; compound concentration: 200uM -0.552 | [5]; compound concentration: 50uM 0.145 | [5]; compound concentration: 200uM -0.0181 | [6]; compound concentration: 0.78uM -0.139 | [6]; compound concentration: 1.56uM -0.159 | [6]; compound concentration: 3.13uM -0.428 | [6]; compound concentration: 6.25uM -0.379 | [6]; compound concentration: 12.5uM -0.358 | [6]; compound concentration: 25uM -0.339 | [6]; compound concentration: 50uM -0.0397 | [6]; compound concentration: 100uM -0.3 | [6]; compound concentration: 200uM -0.848 | [7]; compound concentration: 0.78uM -0.531 | [7]; compound concentration: 1.56uM -0.227 | [7]; compound concentration: 3.13uM -0.277 | [7]; compound concentration: 6.25uM -0.312 | [7]; compound concentration: 12.5uM -0.223 | [7]; compound concentration: 25uM -0.606 | [7]; compound concentration: 50uM -0.594 | [7]; compound concentration: 100uM -0.346 | [7]; compound concentration: 200uM -0.308 | [8]; compound concentration: 0.78uM -0.226 | [8]; compound concentration: 1.56uM -0.458 | [8]; compound concentration: 3.13uM -0.0391 | [8]; compound concentration: 6.25uM -0.447 | [8]; compound concentration: 12.5uM -0.421 | [8]; compound concentration: 25uM -0.293 | [8]; compound concentration: 50uM -0.255 | [8]; compound concentration: 100uM -0.504 | [8]; compound concentration: 200uM -0.644 | [9]; compound concentration: 50uM -0.56 | [10]; compound concentration: 50uM -0.02 | [10]; compound concentration: 200uM 0.295
active: [1]; compound concentration: 200uM -1.92 | [3]; compound concentration: 200uM -2.93 | [9]; compound concentration: 200uM -1.2

USP36 (UniProt Q9P275)
Sequence of UniProt Q9P275 (Q9P275 whole entry): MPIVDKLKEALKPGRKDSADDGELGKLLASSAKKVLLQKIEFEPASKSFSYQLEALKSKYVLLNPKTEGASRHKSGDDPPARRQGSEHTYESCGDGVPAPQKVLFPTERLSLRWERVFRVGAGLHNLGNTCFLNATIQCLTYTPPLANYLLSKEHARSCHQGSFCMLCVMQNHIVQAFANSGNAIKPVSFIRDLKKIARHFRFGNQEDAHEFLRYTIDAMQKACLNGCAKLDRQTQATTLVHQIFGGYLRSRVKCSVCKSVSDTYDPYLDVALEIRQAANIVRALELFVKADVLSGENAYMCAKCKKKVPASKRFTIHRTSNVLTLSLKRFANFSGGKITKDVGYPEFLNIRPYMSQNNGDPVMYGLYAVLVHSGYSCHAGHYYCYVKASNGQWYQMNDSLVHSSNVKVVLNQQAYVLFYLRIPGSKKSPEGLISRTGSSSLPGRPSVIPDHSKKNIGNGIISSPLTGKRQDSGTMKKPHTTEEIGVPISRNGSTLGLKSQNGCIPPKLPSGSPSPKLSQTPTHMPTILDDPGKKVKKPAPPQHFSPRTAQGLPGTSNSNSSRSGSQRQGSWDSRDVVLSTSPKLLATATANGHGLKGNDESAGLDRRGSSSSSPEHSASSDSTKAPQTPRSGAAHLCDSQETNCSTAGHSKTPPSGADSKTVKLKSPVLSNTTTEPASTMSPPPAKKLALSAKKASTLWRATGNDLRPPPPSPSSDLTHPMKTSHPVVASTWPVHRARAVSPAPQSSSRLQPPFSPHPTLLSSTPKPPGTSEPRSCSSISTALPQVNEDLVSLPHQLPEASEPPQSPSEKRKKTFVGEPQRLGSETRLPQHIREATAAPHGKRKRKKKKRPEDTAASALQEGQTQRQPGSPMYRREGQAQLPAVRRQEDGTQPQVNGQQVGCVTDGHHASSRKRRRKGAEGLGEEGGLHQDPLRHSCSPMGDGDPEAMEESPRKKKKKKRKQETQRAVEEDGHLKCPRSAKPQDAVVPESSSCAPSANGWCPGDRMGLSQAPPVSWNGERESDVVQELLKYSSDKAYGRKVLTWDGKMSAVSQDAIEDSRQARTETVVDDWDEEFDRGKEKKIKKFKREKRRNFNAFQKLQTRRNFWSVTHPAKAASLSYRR
inactive: [1]; compound concentration: 50uM 0.0835 | [1]; compound concentration: 200uM 0.229 | [2]; compound concentration: 50uM -0.127 | [2]; compound concentration: 200uM -0.0119 | [3]; compound concentration: 50uM -0.031 | [3]; compound concentration: 200uM -0.0419 | [4]; compound concentration: 50uM -0.145 | [4]; compound concentration: 200uM 0.158 | [5]; compound concentration: 50uM -0.121 | [5]; compound concentration: 200uM 0.283 | [6]; compound concentration: 0.78uM 0.0108 | [6]; compound concentration: 1.56uM -0.0128 | [6]; compound concentration: 3.13uM -0.0405 | [6]; compound concentration: 6.25uM -0.0421 | [6]; compound concentration: 12.5uM -0.0282 | [6]; compound concentration: 25uM -0.0131 | [6]; compound concentration: 50uM -0.0217 | [6]; compound concentration: 100uM -0.0954 | [6]; compound concentration: 200uM -0.112 | [7]; compound concentration: 0.78uM 0.107 | [7]; compound concentration: 1.56uM -0.0192 | [7]; compound concentration: 3.13uM 0.083 | [7]; compound concentration: 6.25uM 0.157 | [7]; compound concentration: 12.5uM 0.0169 | [7]; compound concentration: 25uM 0.092 | [7]; compound concentration: 50uM -0.0214 | [7]; compound concentration: 100uM 0.019 | [7]; compound concentration: 200uM -0.0674 | [8]; compound concentration: 0.78uM -0.0951 | [8]; compound concentration: 1.56uM 0.0305 | [8]; compound concentration: 3.13uM 0.102 | [8]; compound concentration: 6.25uM -0.0246 | [8]; compound concentration: 12.5uM -0.0557 | [8]; compound concentration: 25uM -0.0153 | [8]; compound concentration: 50uM -0.0239 | [8]; compound concentration: 100uM -0.0145 | [8]; compound concentration: 200uM 0.0455 | [9]; compound concentration: 50uM -0.334 | [9]; compound concentration: 200uM -0.141 | [10]; compound concentration: 50uM -0.272 | [10]; compound concentration: 200uM -0.0152

USP15 (UniProt Q9Y4E8)
Sequence of UniProt Q9Y4E8 (Q9Y4E8 whole entry): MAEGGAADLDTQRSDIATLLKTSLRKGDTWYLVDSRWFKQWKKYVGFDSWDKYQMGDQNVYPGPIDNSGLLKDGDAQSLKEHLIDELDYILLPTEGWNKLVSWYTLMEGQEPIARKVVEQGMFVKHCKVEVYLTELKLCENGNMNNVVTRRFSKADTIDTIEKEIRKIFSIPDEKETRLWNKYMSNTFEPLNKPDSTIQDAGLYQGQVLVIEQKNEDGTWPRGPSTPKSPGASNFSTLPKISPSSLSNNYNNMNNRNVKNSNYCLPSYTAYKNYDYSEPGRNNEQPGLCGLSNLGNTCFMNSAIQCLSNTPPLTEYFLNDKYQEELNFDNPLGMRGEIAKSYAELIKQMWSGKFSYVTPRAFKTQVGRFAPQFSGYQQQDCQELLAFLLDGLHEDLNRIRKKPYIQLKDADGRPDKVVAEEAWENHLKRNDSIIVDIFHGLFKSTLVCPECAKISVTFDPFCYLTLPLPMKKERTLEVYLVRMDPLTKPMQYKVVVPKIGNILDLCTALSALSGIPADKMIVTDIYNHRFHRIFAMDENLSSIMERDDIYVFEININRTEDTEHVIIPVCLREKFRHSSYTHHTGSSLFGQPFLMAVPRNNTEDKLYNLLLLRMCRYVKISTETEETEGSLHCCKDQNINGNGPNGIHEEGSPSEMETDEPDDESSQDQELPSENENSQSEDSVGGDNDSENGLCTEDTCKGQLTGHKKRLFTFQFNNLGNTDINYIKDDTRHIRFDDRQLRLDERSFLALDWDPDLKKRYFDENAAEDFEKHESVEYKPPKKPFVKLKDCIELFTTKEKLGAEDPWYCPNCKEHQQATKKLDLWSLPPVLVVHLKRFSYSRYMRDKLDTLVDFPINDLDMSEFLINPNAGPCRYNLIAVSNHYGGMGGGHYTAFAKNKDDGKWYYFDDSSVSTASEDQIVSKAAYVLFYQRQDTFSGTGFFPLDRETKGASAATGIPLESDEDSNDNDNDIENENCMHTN
inactive: [1]; compound concentration: 50uM -0.208 | [1]; compound concentration: 200uM -0.456 | [2]; compound concentration: 50uM -0.352 | [2]; compound concentration: 200uM -0.178 | [3]; compound concentration: 50uM -0.273 | [3]; compound concentration: 200uM -0.899 | [4]; compound concentration: 50uM 0.0231 | [4]; compound concentration: 200uM 0.118 | [5]; compound concentration: 50uM -0.104 | [5]; compound concentration: 200uM -0.0799 | [6]; compound concentration: 0.78uM -0.111 | [6]; compound concentration: 1.56uM 0.00504 | [6]; compound concentration: 3.13uM -0.0668 | [6]; compound concentration: 6.25uM 0.00578 | [6]; compound concentration: 12.5uM 0.00284 | [6]; compound concentration: 25uM -0.194 | [6]; compound concentration: 50uM -0.0476 | [6]; compound concentration: 100uM -0.0886 | [6]; compound concentration: 200uM -0.0894 | [7]; compound concentration: 0.78uM -0.15 | [7]; compound concentration: 1.56uM -0.0871 | [7]; compound concentration: 3.13uM -0.0689 | [7]; compound concentration: 6.25uM -0.0495 | [7]; compound concentration: 12.5uM -0.0456 | [7]; compound concentration: 25uM -0.00914 | [7]; compound concentration: 50uM -0.0377 | [7]; compound concentration: 100uM -0.0901 | [7]; compound concentration: 200uM -0.162 | [8]; compound concentration: 0.78uM -0.089 | [8]; compound concentration: 1.56uM -0.101 | [8]; compound concentration: 3.13uM -0.0661 | [8]; compound concentration: 6.25uM 0.0971 | [8]; compound concentration: 12.5uM -0.119 | [8]; compound concentration: 25uM -0.0896 | [8]; compound concentration: 50uM -0.0399 | [8]; compound concentration: 100uM -0.0575 | [8]; compound concentration: 200uM -0.135 | [9]; compound concentration: 50uM -0.143 | [9]; compound concentration: 200uM -0.873 | [10]; compound concentration: 50uM -0.696
active: [10]; compound concentration: 200uM -1.38

USP54 (UniProt Q70EL1)
Sequence of UniProt Q70EL1 (Q70EL1 whole entry): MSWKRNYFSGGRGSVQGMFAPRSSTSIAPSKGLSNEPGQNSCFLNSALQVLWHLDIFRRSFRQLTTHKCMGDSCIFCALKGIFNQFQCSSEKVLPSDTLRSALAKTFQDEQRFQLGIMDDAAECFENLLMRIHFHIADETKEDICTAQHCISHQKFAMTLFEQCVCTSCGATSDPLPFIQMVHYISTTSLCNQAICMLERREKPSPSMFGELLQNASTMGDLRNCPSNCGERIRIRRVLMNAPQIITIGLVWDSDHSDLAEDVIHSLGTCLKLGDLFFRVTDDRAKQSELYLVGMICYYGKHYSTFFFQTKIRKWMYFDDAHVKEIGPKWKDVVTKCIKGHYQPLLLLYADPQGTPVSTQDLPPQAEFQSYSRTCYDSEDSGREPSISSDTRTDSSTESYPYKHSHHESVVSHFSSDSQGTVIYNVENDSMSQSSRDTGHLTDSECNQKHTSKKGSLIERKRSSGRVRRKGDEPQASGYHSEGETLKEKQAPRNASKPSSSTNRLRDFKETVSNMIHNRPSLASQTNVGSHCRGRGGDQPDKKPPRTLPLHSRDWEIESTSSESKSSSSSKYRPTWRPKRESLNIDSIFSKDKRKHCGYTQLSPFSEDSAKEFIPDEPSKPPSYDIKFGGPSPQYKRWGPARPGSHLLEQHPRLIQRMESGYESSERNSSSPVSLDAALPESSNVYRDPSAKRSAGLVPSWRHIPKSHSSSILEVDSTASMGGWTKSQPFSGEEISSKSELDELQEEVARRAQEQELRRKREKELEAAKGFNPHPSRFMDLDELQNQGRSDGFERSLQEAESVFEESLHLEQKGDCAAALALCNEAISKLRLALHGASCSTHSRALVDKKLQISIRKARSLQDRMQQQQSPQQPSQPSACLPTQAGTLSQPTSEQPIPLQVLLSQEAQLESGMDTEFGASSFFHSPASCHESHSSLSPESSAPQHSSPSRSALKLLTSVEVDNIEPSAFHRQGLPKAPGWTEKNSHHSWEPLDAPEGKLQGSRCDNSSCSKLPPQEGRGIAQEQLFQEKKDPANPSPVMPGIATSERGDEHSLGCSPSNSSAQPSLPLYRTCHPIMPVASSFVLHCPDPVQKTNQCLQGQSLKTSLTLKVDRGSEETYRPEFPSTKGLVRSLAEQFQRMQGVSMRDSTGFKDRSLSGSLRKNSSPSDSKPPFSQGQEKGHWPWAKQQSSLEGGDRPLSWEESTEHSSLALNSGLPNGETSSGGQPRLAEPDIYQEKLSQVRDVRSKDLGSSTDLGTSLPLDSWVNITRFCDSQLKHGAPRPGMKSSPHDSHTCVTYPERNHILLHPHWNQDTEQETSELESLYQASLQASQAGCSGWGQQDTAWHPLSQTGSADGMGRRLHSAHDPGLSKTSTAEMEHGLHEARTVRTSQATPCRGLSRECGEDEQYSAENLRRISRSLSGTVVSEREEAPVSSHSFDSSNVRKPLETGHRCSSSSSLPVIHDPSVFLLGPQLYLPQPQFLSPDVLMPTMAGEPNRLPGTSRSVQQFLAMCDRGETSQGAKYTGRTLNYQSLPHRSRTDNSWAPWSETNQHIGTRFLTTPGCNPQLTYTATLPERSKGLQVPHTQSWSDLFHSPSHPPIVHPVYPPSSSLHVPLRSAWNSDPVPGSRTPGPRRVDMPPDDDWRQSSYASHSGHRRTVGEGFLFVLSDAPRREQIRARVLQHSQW
active: [3]; compound concentration: 200uM -1.09 | [4]; compound concentration: 200uM -2.4 | [6]; compound concentration: 6.25uM -1.2 | [6]; compound concentration: 12.5uM -1.06 | [8]; compound concentration: 1.56uM -1.07 | [10]; compound concentration: 200uM -2.42
inactive: [1]; compound concentration: 50uM 0.403 | [1]; compound concentration: 200uM -0.685 | [2]; compound concentration: 50uM 0.55 | [2]; compound concentration: 200uM -0.727 | [3]; compound concentration: 50uM 0.0984 | [4]; compound concentration: 50uM 0.166 | [5]; compound concentration: 50uM -0.806 | [5]; compound concentration: 200uM -0.859 | [6]; compound concentration: 0.78uM -0.349 | [6]; compound concentration: 1.56uM -0.87 | [6]; compound concentration: 3.13uM -0.672 | [6]; compound concentration: 25uM -0.646 | [6]; compound concentration: 50uM -0.519 | [6]; compound concentration: 100uM -0.598 | [6]; compound concentration: 200uM -0.947 | [7]; compound concentration: 0.78uM 0.232 | [7]; compound concentration: 1.56uM -0.0979 | [7]; compound concentration: 3.13uM -0.457 | [7]; compound concentration: 6.25uM -0.449 | [7]; compound concentration: 12.5uM -0.888 | [7]; compound concentration: 25uM 0.0566 | [7]; compound concentration: 50uM -0.582 | [7]; compound concentration: 100uM -0.163 | [7]; compound concentration: 200uM -0.256 | [8]; compound concentration: 0.78uM 0.15 | [8]; compound concentration: 3.13uM -0.564 | [8]; compound concentration: 6.25uM -0.753 | [8]; compound concentration: 12.5uM -0.0765 | [8]; compound concentration: 25uM -0.601 | [8]; compound concentration: 50uM -0.182 | [8]; compound concentration: 100uM 0.38 | [8]; compound concentration: 200uM -0.201 | [9]; compound concentration: 50uM -0.125 | [9]; compound concentration: 200uM -0.766 | [10]; compound concentration: 50uM -0.559
